# Only some compounds are listed: those with a hit (about 19% of all), similar ones and a draw of the others.
# TDP1 cell CPT: qHTS for Inhibitors of human tyrosyl-DNA phosphodiesterase 1 (TDP1): qHTS in cells in presence of CPT | Potency, µM (series often up to 46.2 µM), for inactives: top-dose activity change, negative = growth inhibition, usual class: inhibitors | chicken DT40 Tdp1-/-;hTDP1 cells + 20 nM CPT, ATP luminescence, 48 h | AID 686979, 2013 | actives 12% (n = 420,000); note: nearly all actives have a fitted effect of over 55% in size
#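 Chicken DT40 Tdp1-/- cells complemented with human TDP1, 400 cells/well, exposed to compounds plus 20 nM camptothecin for at least 48 h at 37 C; viability read as ATP content by CellTiter-Glo luminescence.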
# TDP1 cell noCPT: qHTS for Inhibitors of human tyrosyl-DNA phosphodiesterase 1 (TDP1): qHTS in cells in absence of CPT; DT40 Tdp1-/- hTDP1 cells, no CPT, ATP luminescence, 48 h; Potency, µM (doses to about 46.2 µM), for the others: at the highest dose activity change, negative = growth inhibition, actives largely listed as inhibitors; actives 15% (n = 420,000); note: nearly all actives have a fitted effect of over 55% in size
#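 Luminescent ATP content (CellTiter-Glo) served as the growth readout. Knockout chicken DT40 cells expressing human TDP1 were exposed to compounds without camptothecin for a minimum 48 hr at 37 °C.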
# TDP1 inh: qHTS Assay for Inhibitors of Tyrosyl-DNA Phosphodiesterase (TDP1); Potency, µM (doses to about 130 µM), inactives show at the top dose activity change, negative = inhibition, most hits filed as inhibitors; Tyrosyl-DNA phosphodiesterase 1 (Homo sapiens), Q9NUW8; AID 485290, 2010; recombinant TDP1, AlphaScreen DNA substrate cleavage; actives 0.28% (n = 350,000); note: nearly all actives have a fitted effect of over 40% in size
# Target sequence (Q9NUW8 whole entry, looked up): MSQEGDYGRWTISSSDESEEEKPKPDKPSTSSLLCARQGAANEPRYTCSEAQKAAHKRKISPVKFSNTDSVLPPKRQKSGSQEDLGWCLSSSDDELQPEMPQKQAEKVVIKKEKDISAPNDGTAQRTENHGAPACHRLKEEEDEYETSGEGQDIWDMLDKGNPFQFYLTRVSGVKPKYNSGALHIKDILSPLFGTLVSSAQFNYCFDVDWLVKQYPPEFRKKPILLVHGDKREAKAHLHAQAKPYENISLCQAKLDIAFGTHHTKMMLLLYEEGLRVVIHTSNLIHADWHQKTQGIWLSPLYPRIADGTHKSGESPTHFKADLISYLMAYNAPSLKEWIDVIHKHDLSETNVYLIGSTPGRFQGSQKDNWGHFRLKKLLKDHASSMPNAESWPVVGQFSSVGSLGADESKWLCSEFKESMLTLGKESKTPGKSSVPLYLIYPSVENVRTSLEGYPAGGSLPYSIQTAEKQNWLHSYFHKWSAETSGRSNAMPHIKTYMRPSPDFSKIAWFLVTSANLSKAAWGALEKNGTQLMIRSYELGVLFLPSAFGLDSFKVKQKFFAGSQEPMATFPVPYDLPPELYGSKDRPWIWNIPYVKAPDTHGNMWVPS
#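 Here, a 5' biotin and 3' phosphotyrosine-FITC DNA oligonucleotide reports Tdp1 activity: intact substrate bridges AlphaScreen beads, while cleavage leaves a 3' phosphate and drops signal. All incubations at room temperature.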
# RORgamma inh: qHTS for inhibitors of ROR gamma transcriptional activity | Nuclear receptor ROR-gamma (Mus musculus), P51450 | Drosophila S2 Gal4-RORgamma UAS-luciferase reporter, 20 h | Potency, µM (doses to about 53.6 µM), inactives show top-dose activity change, negative = inhibition, usual class: inhibitors | actives 5.4% (n = 310,000) | AID 2551, 2010; note: nearly all actives have a fitted effect of over 60% in size
#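 In this cell-based reporter format, copper sulfate (700 uM final) drives Gal4–ROR gamma fusion expression from a metallothionein promoter in Drosophila Schneider cells; compounds preincubated 1 hr, reporter read after 20 hr at ambient temperature.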
# VP16 counter: VP16 counterscreen qHTS for inhibitors of ROR gamma transcriptional activity; Drosophila S2 Gal4-VP16 UAS-luciferase, luminescence, 20 h; Potency, µM (highest dose often 53.6 µM), inactives show at the highest dose activity, negative = inhibition, hits mostly inhibitors; actives 3.5% (n = 310,000);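 note: Gal4-VP16 expression switched on by copper sulfate through the metallothionein promoter; nearly all actives have a fitted effect of over 50% in size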
# Starred values were filed as active, the others as inactive; ? = inconclusive; nt = not tested or not shown; [ ] = remark or other dose. Calls come from the whole dose curve; as a rule, active = well fitted curve in the direction sought with a large enough effect; inconclusive = small, poorly fitted or top-dose-only effect, or another doubt; inactive = no such curve, though single readings can be large; an effect the other way counts as inactive or inconclusive. % is set by controls: 0 for no effect and ±100 for the full control effect; potency is the fitted concentration of half-maximal effect.
SMILES,TDP1 cell CPT,TDP1 cell noCPT,TDP1 inh,RORgamma inh,VP16 counter
O=C(Cc1ccc(Cl)cc1)N/N=C/c1ccccc1,-9%,-18%,-3%,-1%,-13%
COc1cc(OC)c2ccc(=O)oc2c1C(CCN1CCCC1)c1ccc2c(c1)OCO2 (stereo not given),?,18µM*,11%,-1%,-18%
COCCn1c(=NC(=O)c2ccc3c(c2)OCO3)c(C#N)cc2c(=O)n3cccc(C)c3nc21,nt,nt,-4%,-32%,-3%
CCSc1nnc(NC(=O)CSc2nc(CC)nc3c2c(=O)n(C)c(=O)n3C)s1,16µM*,15µM*,1%,-14%,-1%
COc1cc(OC)c(NC(=O)CCc2c(C)nc3ncnn3c2C)cc1Cl,15%,0%,5%,nt,nt
C=CCn1c(CCSCc2ccc(OC)c(C)c2)n[nH]c1=S,?,-26%,3%,2.5µM*,-16%
Cc1ccc(-c2onc(C)c2C)cc1S(=O)(=O)N1CCc2ccccc21,13µM*,23µM*,0%,nt,nt
COC(=O)c1c(-c2ccc(Cl)cc2)noc1N1CCN(c2ccc(C)cc2C)CC1,?,?,3%,nt,nt
Cc1ccc(OCCNS(=O)(=O)c2ccc(N3CCCC3=O)cc2)cc1C,6.5µM*,6.5µM*,4%,-44%,13µM*
O=C(Nc1ccccc1-c1ccccc1)C12CC3CC(CC(C3)C1)C2,?,15µM*,1%,?,3%
Cc1ccc(N(CC(=O)NCc2ccc3c(c2)OCO3)S(=O)(=O)c2c(C)noc2C)cc1,?,23µM*,-4%,11%,-4%
COc1ccc(S(=O)(=O)N(C)CC(=O)NCC2CCCO2)cc1OC (stereo not given),4%,-18%,nt,0%,5%
CCOC(=O)N1CCN(Cc2nc3cc(NC(=O)CC)ccc3n2C(C)C)CC1,0.92µM*,0.73µM*,3%,nt,nt
O=C(Oc1ccccc1)N1CCC2(CCCN(c3ncccn3)C2)CC1,-25%,18µM*,nt,?,8%
O=C(NCCS(=O)(=O)N1CCN(c2ccccc2F)CC1)c1ccco1,?,?,1%,nt,nt
OCCCNC(=S)Nc1ccc2nccnc2c1,-20%,?,4%,19%,-13%
NCCCC[C@H]1CNC(=S)N1CC1(c2ccccc2)CC1,?,-24%,nt,4%,1%
OC(CN1CCN(C(c2ccccc2)c2ccccc2)CC1)c1ccccc1 (stereo not given),?,?,nt,-8%,-6%
COc1ccc2[nH]c(=O)c(CN(CC3CCCO3)C(=O)Nc3ccc(F)cc3)cc2c1 (stereo not given),16µM*,12µM*,8%,-9%,?
CN(C(=O)CSc1ncnc2scc(-c3ccccc3)c12)C1CCS(=O)(=O)C1 (stereo not given),0%,-22%,3%,?,-2%
O=C1OC[C@@H]2CCCN2C(=O)[C@H](CC(=O)N(CCO)Cc2ccccc2)C/C=C\CC[C@H]1Cc1ccc(F)cc1,23µM*,?,1%,nt,nt
COc1ccc(C(=O)COC(=O)c2cc(-c3ccccc3)nc3c(C)cccc23)cc1,?,?,-2%[12.3 µM],nt,nt
O=C(Nc1ccc([N+](=O)[O-])cc1)Nc1ccc2c(c1)OCCO2,?,15µM*,5%,2%,7%[10 µM]
COC(=O)/C=C1/SC(=NC(=O)c2ccc(OC)cc2)NC1=O,?,?,3%,-19%,-7%
CCN(CC)C(=O)C1=C(C)N(Cc2ccc(C(C)(C)C)cc2)C(=O)C(CC(=O)NC(c2ccccc2)c2ccccc2)C1 (stereo not given),13µM*,12µM*,nt,nt,nt
SMILES,TDP1 cell CPT,TDP1 cell noCPT,TDP1 inh,RORgamma inh,VP16 counter
CCOC(=O)N1C2=NC(C(=O)OC)=C(C(=O)OC)[C@@H]3N(C)c4ccccc4[C@]23C[C@H]1C(=O)OC,16µM*,18µM*,-1%[12.3 µM],-11%,-3%
Cc1ccc2c(c1)C(CCN)C(=O)N2Cc1ccccc1 (stereo not given),?,21µM*,5%,-17%,1%
CCCCCCCCN=C1NC(=O)CS1,?,?,-4%,7%,-9%
CNC(=S)N/N=C/c1ccc2c(c1)OCCO2,-3%,-3%,5%,?,0.63µM*
CN1CCN(C(c2ccccn2)c2cc(Cl)c3cccnc3c2O)CC1 (stereo not given),6.5µM*,6.5µM*,8%,1.4µM*,5µM*
Oc1ccc(CN2CCCCC2)nc1-c1ccccc1,0%,-16%,6%,5%,3%
COc1ccc(CCNC(=O)COC(=O)C2=NNC(=O)CC2)cc1,-13%,-23%,nt,nt,nt
Cc1cc(Cl)c(OCCOCCN2CCC(C)CC2)c(Br)c1,23µM*,16µM*,-5%,-17%,-9%
Cc1ccc2c(c1)C1CN(C)CCC1N2C(=O)COc1ccc(N(C)C(=O)c2ccccc2)cc1 (stereo not given),5.2µM*,13µM*,-1%,37%,-1%
Cc1cc(NC(=O)CSc2nnc(C(C)N(C)C)n2Cc2ccccc2)no1 (stereo not given),-8%,-18%,-3%,-40%,2%
COCCNc1nc2c(c(=O)n(C)c(=O)n2C)n1CCCc1ccccc1,15µM*,10µM*,nt,nt,nt
CC1(C)Cc2c(cnn2-c2ccc(F)cc2)C(NC(=O)c2ccoc2)C1 (stereo not given),-25%,0%,2%,16%,3%
CCCCC(=O)N/N=C/c1sccc1C,31%,-1%,6%,-12%,0%
O=C(NCCN1CCOCC1)c1ccc(F)cc1,-2%,-7%,2%,-29%,-7%
CCCCCCCCN1C(=O)[C@H](CC(=O)NCc2cccs2)C[C@@]2(C(=O)OC)CCCCC=C12,16µM*,15µM*,nt,nt,nt
CCOc1ccc(C(C)NC(=O)Nc2ccccc2C(=O)OC)cc1 (stereo not given),?,-29%,0%,0%,6%
COc1cccc(N2C(N)=NC(N)=NC2(C)C)c1,5.2µM*,1µM*,6%,-9%,-2%
O=[N+]([O-])c1ccc(Br)c(CN2CCN(c3ncc(Cc4ccccc4)cn3)CC2)c1,?,21µM*,nt,nt,nt
CN(Cc1nc2ccccc2n1C)C(=O)c1ccco1,-5%,19%,2%,-25%,-1%
CN(C)C(=S)Nc1ccc(Br)c(Cl)c1,0%,-20%,1%,?,21%
O=S(=O)(c1cnc(Cl)c(Cl)c1)N1CCc2ccccc21,?,16µM*,5%,1%,2%
Cc1oc2ccc(NS(=O)(=O)c3ccc(C(C)(C)C)cc3)cc2c1C(=O)Nc1ccccc1,?,18µM*,2%,37%,-8%
COc1ccccc1N(C)S(=O)(=O)c1ccc(Cl)c(C(=O)NCC2(N(C)C)CCCCC2)c1,?,8.2µM*,nt,nt,nt
CN(CC(=O)Nc1cccc(F)c1)C(=O)c1sccc1-c1ccccc1,-9%,-21%,5%,nt,nt
CCN(CC)S(=O)(=O)c1cccc(-c2nc3n(n2)Cc2ccccc2-3)c1,?,23µM*,5%,14%,-1%
Cc1ccc(/C=C/C(=O)N2CCc3ccccc32)o1,6.5µM*,13µM*,?,-20%,?

# From PubChem BioAssay
